# Experimental data taken from the supplement of paper PMC8728848.
# Only a selection was taken, and the strongest signals are over-represented in it overall.
# B1: Gal 3 (Homo sapiens), P17931 (protein)
# chain: MADNFSLHDALSGSGNPNPQGWPGAWGNQPAGAGGYPGASYPGAYPGQAPPGAYPGQAPPGAYHGAPGAYPGAPAPGVYPGPPSGPGAYPSSGQPSAPGAYPATGPYGAPAGPLIVPYNLPLPGGVVPRMLITILGTVKPNANRIQLDFQRGNDVAFHFNPRFNENNRRVIVCNTKLDNNWGREERQSVFPFESGKPFKIQVLVEPDHFKVAVNDAHLLQYNHRVKKLNEISKLGISGDIDLTSASYTMI
# What was measured:
# Assay in all cases: glycan array binding signal (z-score within array); higher = stronger binding
# Conditions in all cases: glycan notation: IUPAC condensed, linker removed; mutation: A146Q
# Fuc(a1-2)Gal(b1-4)GlcNAc = target: Fuc(a1-2)Gal(b1-4)GlcNAc
# Procedure, shortened: (§1)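 The binding signal is a Z-score computed within each array. Data were drawn from 3228 arrays in the Consortium for Functional Glycomics database, restricted to those with a known protein sequence. Scores were averaged over arrays of the same protein sequence at different concentrations or buffers, and over linkers, and negative values can be taken as non-binding.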
# [1] = target: Fuc(a1-2)[Gal(a1-3)]Gal(b1-3)GlcNAc
# Procedure, shortened: as §1
# [2] = target: Fuc(a1-2)[Gal(a1-3)]Gal(b1-3)GlcNAc(b1-2)Man(a1-3)[Fuc(a1-2)[Gal(a1-3)]Gal(b1-3)GlcNAc(b1-2)Man(a1-6)]Man(b1-4)GlcNAc(b1-4)GlcNAc
# Procedure, shortened: as §1
# [3] = target: Fuc(a1-2)[Gal(a1-3)]Gal(b1-4)Glc
# Procedure, shortened: as §1
# [4] = target: Fuc(a1-2)[Gal(a1-3)]Gal(b1-4)GlcNAc
# Procedure, shortened: as §1
# [5] = target: Fuc(a1-2)[Gal(a1-3)]Gal(b1-4)GlcNAc(b1-2)Man(a1-3)[Fuc(a1-2)[Gal(a1-3)]Gal(b1-4)GlcNAc(b1-2)Man(a1-6)]Man(b1-4)GlcNAc(b1-4)GlcNAc
# Procedure, shortened: as §1
# [6] = target: Fuc(a1-2)[GalNAc(a1-3)]Gal(b1-3)GalNAc(a1-3)[Fuc(a1-2)]Gal(b1-4)GlcNAc
# Procedure, shortened: as §1
# Fuc(a1-4)GlcNAc = target: Fuc(a1-4)GlcNAc
# Procedure, shortened: as §1
# Gal(a1-3)Gal(b1-3)GlcNAc = target: Gal(a1-3)Gal(b1-3)GlcNAc
# Procedure, shortened: as §1
# Gal(a1-6)Glc = target: Gal(a1-6)Glc
# Procedure, shortened: as §1
# [7] = target: Gal(b1-3)Gal(b1-4)GlcNAc(b1-2)Man(a1-3)[Gal(b1-3)Gal(b1-4)GlcNAc(b1-2)Man(a1-6)]Man(b1-4)GlcNAc(b1-4)GlcNAc
# Procedure, shortened: as §1
# Gal(b1-4)GlcNAc = target: Gal(b1-4)GlcNAc
# Procedure, shortened: as §1
# [8] = target: Gal(b1-4)GlcNAc(b1-2)Man(a1-3)Man(b1-4)GlcNAc(b1-4)GlcNAc
# Procedure, shortened: as §1
# [9] = target: Gal(b1-4)GlcNAc(b1-2)Man(a1-3)[Man(a1-6)]Man(b1-4)GlcNAc(b1-4)GlcNAc
# Procedure, shortened: as §1
# [10] = target: Gal(b1-4)GlcNAc(b1-3)Gal(b1-4)GlcNAc(b1-3)Gal(b1-4)GlcNAc
# Procedure, shortened: as §1
# [11] = target: Gal(b1-4)GlcNAc(b1-3)GalNAc
# Procedure, shortened: as §1
# [12] = target: Gal(b1-4)GlcNAc(b1-3)[GlcNAc(b1-6)]Gal(b1-4)GlcNAc
# Procedure, shortened: as §1
# Gal3S(b1-4)GlcNAc6S = target: Gal3S(b1-4)GlcNAc6S
# Procedure, shortened: as §1
# Gal6S(b1-4)GlcNAc6S = target: Gal6S(b1-4)GlcNAc6S
# Procedure, shortened: as §1
# [13] = target: GlcNAc(a1-4)Gal(b1-4)GlcNAc(b1-3)Gal(b1-4)GlcNAc(b1-3)Gal(b1-4)GlcNAc
# Procedure, shortened: as §1
# GlcNAc(b1-4)GlcNAc = target: GlcNAc(b1-4)GlcNAc
# Procedure, shortened: as §1
# [14] = target: Kdn(a2-3)Gal(b1-4)[Fuc(a1-3)]GlcNAc
# Procedure, shortened: as §1
# [15] = target: Man(a1-2)Man(a1-2)Man(a1-3)Man
# Procedure, shortened: as §1
# [16] = target: Man(a1-2)Man(a1-2)Man(a1-6)[Man(a1-3)]Man
# Procedure, shortened: as §1
# Man(a1-2)Man(a1-3)Man = target: Man(a1-2)Man(a1-3)Man
# Procedure, shortened: as §1
# [17] = target: Man(a1-2)Man(a1-3)[Man(a1-2)Man(a1-6)]Man(a1-6)[Man(a1-2)Man(a1-2)Man(a1-3)]Man(b1-4)GlcNAc(b1-4)GlcNAc
# Procedure, shortened: as §1
# [18] = target: Neu5Ac(a2-3)Gal(b1-3)[Fuc(a1-4)]GlcNAc(b1-3)Gal(b1-4)[Fuc(a1-3)]GlcNAc
# Procedure, shortened: as §1
# [19] = target: Neu5Ac(a2-3)Gal(b1-4)[Fuc(a1-3)]GlcNAc6S
# Procedure, shortened: as §1
# [20] = target: Neu5Ac(a2-6)Gal(b1-4)GlcNAc(b1-2)Man(a1-6)[Man(a1-3)]Man(b1-4)GlcNAc(b1-4)GlcNAc
# Procedure, shortened: as §1
# [21] = target: Neu5Ac(a2-6)Gal(b1-4)GlcNAc(b1-3)Gal(b1-4)GlcNAc(b1-3)Gal(b1-4)GlcNAc
# Procedure, shortened: as §1
binder,measurement,setting,value
B1,glycan array binding signal (z-score),Fuc(a1-2)Gal(b1-4)GlcNAc,0.166
same,glycan array binding signal (z-score),[1],3.36
same,glycan array binding signal (z-score),[2],9.93
same,glycan array binding signal (z-score),[3],2.81
same,glycan array binding signal (z-score),[4],3.94
same,glycan array binding signal (z-score),[5],10.3
same,glycan array binding signal (z-score),[6],-0.199
same,glycan array binding signal (z-score),Fuc(a1-4)GlcNAc,-0.12
same,glycan array binding signal (z-score),Gal(a1-3)Gal(b1-3)GlcNAc,-0.087
same,glycan array binding signal (z-score),Gal(a1-6)Glc,-0.188
same,glycan array binding signal (z-score),[7],10.2
same,glycan array binding signal (z-score),Gal(b1-4)GlcNAc,-0.196
same,glycan array binding signal (z-score),[8],-0.083
same,glycan array binding signal (z-score),[9],-0.181
same,glycan array binding signal (z-score),[10],3.5
same,glycan array binding signal (z-score),[11],-0.187
same,glycan array binding signal (z-score),[12],0.13
same,glycan array binding signal (z-score),Gal3S(b1-4)GlcNAc6S,0.851
same,glycan array binding signal (z-score),Gal6S(b1-4)GlcNAc6S,-0.192
same,glycan array binding signal (z-score),[13],2.23
same,glycan array binding signal (z-score),GlcNAc(b1-4)GlcNAc,-0.132
same,glycan array binding signal (z-score),[14],-0.201
same,glycan array binding signal (z-score),[15],-0.186
same,glycan array binding signal (z-score),[16],-0.177
same,glycan array binding signal (z-score),Man(a1-2)Man(a1-3)Man,-0.199
same,glycan array binding signal (z-score),[17],-0.15
same,glycan array binding signal (z-score),[18],-0.2
same,glycan array binding signal (z-score),[19],-0.188
same,glycan array binding signal (z-score),[20],-0.197
same,glycan array binding signal (z-score),[21],1.65
